Source: PubChem BioAssay
ClpP mod = qHTS Assay for Activators of ClpP; ATP-dependent Clp protease proteolytic subunit (Bacillus subtilis (strain 168)), P80244; purified B. subtilis ClpP, FRET peptide cleavage, 20 min; Potency, µM (highest dose often 57.5 µM), for the others: top-dose activity change, negative = active; 1.9% of 340,000 active; AID 651965, 2013; active = well fitted falling curve with a large enough effect; inconclusive = small, poorly fitted or top-dose-only effect; inactive = no such curve, though single readings can be large or run the other way; note: potency is the fitted concentration of half-maximal effect; the source files actives as falling curves though it sought activators and does not explain the sign; nearly all actives have a fitted effect of over 65% in size
Target sequence (P80244 whole entry, looked up): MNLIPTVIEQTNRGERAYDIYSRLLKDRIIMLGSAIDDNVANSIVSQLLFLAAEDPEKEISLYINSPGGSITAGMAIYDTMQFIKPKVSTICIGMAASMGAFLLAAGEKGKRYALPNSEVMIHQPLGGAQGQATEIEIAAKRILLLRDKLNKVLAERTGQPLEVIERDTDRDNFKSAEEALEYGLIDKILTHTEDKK
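Buffer: 100 mM Tris/HCl pH8, 100 mM KCl, 0.05% low protease BSA, 2.5% glycerol, 0.01% Tween-20. ClpP 10 microg/mL final; 20 min RT; delta FRET normalized to ADEP and DMSO controls.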
TrxR1 substrate = qHTS Assay for Substrates of Mammalian Selenoprotein Thioredoxin Reductase 1 (TrxR1): qHTS; Thioredoxin reductase 1, cytoplasmic (Rattus norvegicus), O89049; purified TrxR1 substrate turnover, NADPH consumption readout; Potency, µM (doses to about 114 µM), for the others: at the top dose activity change, negative = substrate turnover; 0.01% of 390,000 active; note: potency is the fitted concentration of half-maximal effect; % is set by controls: 0 for no effect and ±100 for the full control effect; nearly all actives have a fitted effect of over 50% in size
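Rat TrxR1, dispensed at 90 nM, was prereduced with 400 uM NADPH (final) for 5 min at ~22 deg C, then incubated with compound 15 min before 400 uM selenite. A first-read NADPH fluorescence drop versus no-compound background flagged substrates.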
Anesthetic bind = qHTS Assay for Identification of Novel General Anesthetics. Ferritin light chain (Equus caballus), P02791. apoferritin/1-aminoanthracene competitive binding, fluorescence. Potency, µM (series often up to 77.5 µM), without a hit: top-dose activity change, negative = displacement, hits mostly inhibitors. 0.074% of 350,000 active. AID 485281, 2010; note: potency is the fitted concentration of half-maximal effect; % is set by controls: 0 for no effect and ±100 for the full control effect; nearly all actives have a fitted effect of over 20% in size
Target sequence (P02791 2-175 limits assumed): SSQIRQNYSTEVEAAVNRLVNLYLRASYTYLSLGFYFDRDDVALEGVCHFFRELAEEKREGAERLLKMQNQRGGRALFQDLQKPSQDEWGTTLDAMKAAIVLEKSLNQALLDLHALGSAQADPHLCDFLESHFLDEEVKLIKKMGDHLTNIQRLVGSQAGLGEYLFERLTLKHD
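Horse-spleen apoferritin (10 uM) was mixed with 50% saturated 1-aminoanthracene in PBS, exposed to compounds for 10 min at room temperature, and read for fluorescence (ex 380 nm, em 535 nm). Competitive displacement was fitted with a four-parameter Hill equation.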
TrxR1 inh = qHTS Assay for Inhibitors of Mammalian Selenoprotein Thioredoxin Reductase 1 (TrxR1): qHTS; Potency, µM (titrated, usually from 114 µM), for the others: at the highest dose activity change, negative = inhibition, usual class: inhibitors; recombinant rTrxR1, NADPH fluorescence consumption, selenite substrate; AID 588453, 2011; 1% of 390,000 active; note: potency is the fitted concentration of half-maximal effect; % is set by controls: 0 for no effect and ±100 for the full control effect; nearly all actives have a fitted effect of over 65% in size
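Rat TrxR1 (90 nM in the dispensed reagent) was pre-reduced with 400 uM NADPH for 5 min at room temperature, then incubated with compound for 15 min. After 400 uM selenite was added, NADPH fluorescence (Ex 340/Em 450 nm) was followed for 8 min.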
miR-21 reporter = qHTS Assay for Modulators of miRNAs and/orActivators of miR-21; Potency, µM (titrated, usually from 38.3 µM), without a hit: top-dose activity change, positive = activation, actives largely listed as activators; 340,000 tested, under 10 active; HeLa miR-21 FLuc reporter, luciferase, 48 h; AID 2288, 2010;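 note: % of control where 0% means no effect; miR-21 action dims this reporter so a rising signal means less miR-21 action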
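HeLa cells endogenously expressing miR-21, stably carrying CMV-driven firefly luciferase with a downstream miR-21 binding site, 2000 cells/well. Titrations up to approximately 40 uM, 48 hours; luciferase luminescence read.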
Active calls of the source: *; ? = inconclusive; · = not tested or not shown; [ ] = another dose, or the depositor's remark. Most compounds without a hit are left out; they make up all but 2.5% or so of the library. Unless noted, calls come from the whole dose curve; as a rule, active = well fitted curve in the direction sought with a large enough effect; inconclusive = small, poorly fitted or top-dose-only effect, or another doubt; inactive = no such curve, though single readings can be large; an effect the other way counts as inactive or inconclusive.

SMILES	ClpP mod	TrxR1 substrate	Anesthetic bind	TrxR1 inh	miR-21 reporter
COc1ccc(-c2cn3cccnc3n2)cc1NC(=O)COc1ccccc1	5%	38%[57.1 µM]	7%	25%[57.1 µM]	-9%
N#Cc1c(N)sc2c1CCN(CCc1ccccc1)C2	22µM*	23%	4%	-8%	-3%
COc1ccccc1NC(=O)C(C)OC(=O)c1cc2ccccc2[nH]1 (configuration not stated)	-16%	8%	·	23%	·
CC(C)Oc1ccc(CNC(=O)Cn2c(-c3cccs3)cc3ccccc32)cc1	35µM*	41%	76%	49%	4%
CN(C)CCNC(=O)/C(=C/c1ccc(-c2ccc(Cl)cc2)o1)NC(=O)c1ccccc1	16µM*	-5%	-10%	-11%	?
CC(/C=N/NC(=O)CSc1nc2ccccc2n1C)=C\c1ccco1	3%	-13%	?	79µM*	3%
COc1ccc(N2CCN(C(=O)Cc3noc4ccc(C)cc34)CC2)cc1	1%	2%	-14%	10%[11.4 µM]	11%
O=C(c1cccc(S(=O)(=O)N2CCCC2)c1)N1CCCC(C(F)(F)F)C1 (configuration not stated)	28µM*	13%[57.1 µM]	·	6%	·
CCCCn1c(N)c(C(=S)NC(=O)CC(C)C)c(=O)n(C)c1=O	-1%	5%	-3%	56µM*	0%
COc1ccc(C2(OC)Oc3cc(OC)ccc3C(=O)C2(O)OC)cc1 (configuration not stated)	32µM*	19%[57.1 µM]	·	12%[11.4 µM]	·
O=C(COC(=O)c1ccccn1)NC12CC3CC(CC(C3)C1)C2	-2%	4%[57.1 µM]	7.9µM*	-3%	-7%
COc1ccc(OC)c([N+](=O)[O-])c1C(N)=O	-2%	2%[57.1 µM]	-5%	-1%[57.1 µM]	-1%
Cc1ccccc1CN1c2ccccc2-c2nc(SCC(=O)Nc3cc(F)ccc3F)ncc2S1(=O)=O	4%	6%[57.1 µM]	-11%	13%[57.1 µM]	-1%
Cc1c(-c2ccc(Br)cc2)nc2ccccn12	25µM*	31%	4%	19%	-73%
COc1ccc(/C=C2\SC(=Nc3ccccc3OC)NC2=O)cc1	1%	-3%	-23%	-6%	7%
COC(=O)c1ccc(C2Nc3ccc(/C(C)=N/NC(=O)C(OC)c4ccccc4)cc3C3C=CCC32)cc1 (configuration not stated)	-5%	0%	?	22µM*	-13%
CCOC(=O)c1cc(-c2cccc(C(F)(F)F)c2)nc2nc(SC)[nH]c(=O)c12	0%	9%[57.1 µM]	0%	-8%[57.1 µM]	-16%
CC(C)COc1ccc(C(=O)CCN2CCCCC2)cc1	0%	-10%	?	1.4µM*	8%
CCCCOC(=O)c1ccc(NC(=O)CSc2nc3c(c(=O)[nH]2)CCC3)cc1	0%	-3%	-4%	11%	21%
Cc1ccc(NC(=O)NCCOCCn2c(=O)oc3ccccc32)c(C)c1	-1%	-6%	-9%	11%	8%
Cc1csc2nc(COC(=O)c3ccccc3NC(=O)COc3ccccc3F)cc(=O)n12	-1%	7%[57.1 µM]	2%	11%[57.1 µM]	-10%
COc1ccc(CNC(=O)CCS(=O)(=O)c2ccc(Br)cc2)cc1	1%	-2%	-5%	-7%	0%
CCOC(=O)c1[nH]c(C)c(CCC(=O)NCc2ccccc2Cl)c1C	2%	5%[57.1 µM]	-3%	25%[57.1 µM]	-6%
C=C(C)c1cccc(C(C)(C)NC(=O)N2CCN(c3ccc(OC)cc3)CC2)c1	32µM*	11%[57.1 µM]	-9%	6%[57.1 µM]	2%
COC(=O)C1CCN(C(=O)COC(=O)c2n[nH]c3ccccc23)CC1	32µM*	24%	-13%	16%	-25%
CCOC(=O)c1c(C)[nH]c(CCC(=O)Nc2c(C)cccc2CC)c1C	-3%	-5%[57.1 µM]	-7%	4%[57.1 µM]	19%
N#CC(C#N)=C1C=CC=CN1/C(=C\c1ccco1)C(=O)c1ccc(Br)cc1	2%	-5%	-13%	1.1µM*	?
CCN(C(=O)c1cccn(Cc2cccc(Cl)c2)c1=O)c1ccccc1	-1%	7%[57.1 µM]	-13%	26%[57.1 µM]	2%
